From article PMC4336329 (PLoS ONE, 2015)
Screen size: about 310,000 compounds; about 14,000 (4.5%) showed an effect of 50% or more. Effects have a minus sign here. The sample holds strong results, similar compounds and a random draw of the others, so the mix is not that of the screen.

Each molecule was assayed against human ether-à-go-go-related gene (hERG) potassium channel (human, UniProt Q12809) (assay: primary screen, population patch clamp on CHO cells stably expressing hERG; higher = less effect of the substance).
Chain of human ether-à-go-go-related gene (hERG) potassium channel (Q12809 whole entry, looked up): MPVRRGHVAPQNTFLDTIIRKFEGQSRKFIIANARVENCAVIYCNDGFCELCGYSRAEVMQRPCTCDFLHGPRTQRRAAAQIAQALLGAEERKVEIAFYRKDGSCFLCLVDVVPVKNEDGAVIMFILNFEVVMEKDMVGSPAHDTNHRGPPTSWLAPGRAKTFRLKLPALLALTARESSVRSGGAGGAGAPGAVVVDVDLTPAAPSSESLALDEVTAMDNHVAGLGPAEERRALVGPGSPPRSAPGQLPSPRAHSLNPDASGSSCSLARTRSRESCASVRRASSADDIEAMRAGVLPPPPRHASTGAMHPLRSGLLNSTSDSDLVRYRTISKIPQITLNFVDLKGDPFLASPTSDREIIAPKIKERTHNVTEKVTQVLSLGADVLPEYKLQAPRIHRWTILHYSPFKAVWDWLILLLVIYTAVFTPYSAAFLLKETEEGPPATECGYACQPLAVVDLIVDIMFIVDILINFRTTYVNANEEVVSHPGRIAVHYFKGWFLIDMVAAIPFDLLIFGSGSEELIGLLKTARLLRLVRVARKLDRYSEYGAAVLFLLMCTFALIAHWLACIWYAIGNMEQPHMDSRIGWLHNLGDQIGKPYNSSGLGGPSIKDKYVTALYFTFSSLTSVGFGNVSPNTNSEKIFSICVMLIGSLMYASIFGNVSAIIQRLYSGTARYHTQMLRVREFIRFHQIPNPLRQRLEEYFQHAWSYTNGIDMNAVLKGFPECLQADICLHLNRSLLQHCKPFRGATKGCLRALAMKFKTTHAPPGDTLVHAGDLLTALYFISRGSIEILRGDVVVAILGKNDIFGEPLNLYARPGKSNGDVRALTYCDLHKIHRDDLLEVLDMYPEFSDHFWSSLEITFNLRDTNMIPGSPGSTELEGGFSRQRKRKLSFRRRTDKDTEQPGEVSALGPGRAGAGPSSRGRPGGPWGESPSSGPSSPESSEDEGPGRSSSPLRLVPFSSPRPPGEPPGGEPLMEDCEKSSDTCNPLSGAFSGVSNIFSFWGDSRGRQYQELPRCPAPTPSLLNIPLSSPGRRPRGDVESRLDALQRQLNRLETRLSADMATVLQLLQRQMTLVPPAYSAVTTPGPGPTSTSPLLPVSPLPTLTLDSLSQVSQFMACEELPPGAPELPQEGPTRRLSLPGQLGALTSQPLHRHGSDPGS
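Further: peak tail current of the secondary pulse compared with the same well before compound.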

Compound	hERG current change (%, negative = inhibition) at 10uM
CCC(=O)N1CCc2cc(Br)cc(S(=O)(=O)NCCN3CCCCC3CC)c21 (stereo not drawn)	-20.4%
O=C(C1CCN(S(=O)(=O)c2ccc(-n3cnnn3)cc2)CC1)N1CCN(c2ccccc2)CC1	-35.7%
Cc1ccc(S(=O)(=O)NCC(=O)N(CC2CCCO2)C(C(=O)NC2CCCC2)C(C)C)cc1 (stereo not drawn)	-1.47%
Cc1ccc(OCCC(=O)Nc2ccc(F)c(F)c2)cc1	-5.62%
COc1cc(OC)cc(C(=O)N[C@H](C(=O)Nc2ccc(NC(C)=O)cc2)C(C)C)c1	13%
Cc1cc(C)nc(SC2CCOC2=O)n1 (stereo not drawn)	0.669%
CN(C)C1=NC[C@H](Cc2ccccc2)N1CC1CCCC1	-16.9%
Cc1cccn2c(=O)nc(SCC(=O)N3CCC(C)CC3)nc12	-39.5%
Cc1csc(NC(=O)c2sccc2C)n1	12.7%
CCC(C(=O)NCc1ccco1)n1nc(C)c2c(C)n(-c3ccccc3)nc2c1=O (stereo not drawn)	-8.91%
CN1CCN(c2nc3c(c(=O)[nH]c(=O)n3C)n2Cc2cccc3ccccc23)CC1	-27.6%
N/C(Cc1ccc([N+](=O)[O-])cc1)=N\OC(=O)Cc1ccc(Cl)cc1	-4.39%
Cc1ccc(CNC(=O)C2CC3Cn4c(nc5cc(C)c(C)cc54)C3N2C)o1 (stereo not drawn)	-36.9%
CCOC(=O)c1c(C)nc2c(c1-c1ccccc1)C(=O)CC(C)(C)C2	-16.8%
O=C(Cn1cc[n+](Cc2ccccc2)c1)c1ccc([N+](=O)[O-])cc1.[Br-]	-23.7%
Cc1ccc(C)n1-c1ccc(C(=O)NC2CCN(Cc3ccccc3)CC2)cc1	-65.5%
CCn1c(SCC(=O)Nc2cccc(S(=O)(=O)N(C)c3ccccc3)c2)nnc1C1CC1	-44.1%
COCCCNC(=O)c1cc(-c2cccnc2)nc2ccccc12	16.6%
Cc1ccc(S(=O)(=O)Nc2ccc3c(c2)nc(CCN2CCOCC2)n3C)cc1	-17.2%
Cc1cc([N+](=O)[O-])ccc1NCc1ccc2c(c1)OCCO2	5.37%
C/C(=N\Nc1ccc(Cl)cc1)c1c(O)cc(C)oc1=O	15.3%
CCCN1CCN(C(=O)c2cn(CC(C)C)c(=O)c3cc(OC)c(OC)cc23)CC1	-41.1%

Compound	hERG current change (%, negative = inhibition) at 10uM
Cn1c2c(c(=O)n1-c1ccccc1)CSCC2	16.5%
CCCCCN(C(=O)CN1CCC(Cc2ccccc2)CC1)c1c(N)n(CCCC)c(=O)[nH]c1=O	-48.1%
CCN(CCCNS(=O)(=O)c1cc(-c2cc(C)no2)ccc1C)Cc1ccccc1	-61.3%
O=C(Nc1ccccc1)OCCOc1ccccc1	-17.8%
Cc1ccc(C(C)C)c(OCC(O)CN2CCc3ccccc3C2)c1.Cl (stereo not drawn)	-65%
COCCNc1oc(-c2ccco2)nc1S(=O)(=O)c1ccccc1	2.69%
COc1ccccc1C1=NOC(C)(c2sc(-c3ccccc3)nc2C)C1 (stereo not drawn)	21.7%
CC(O)CNc1nc2ccccc2n1CC(=O)N1CCN(Cc2ccccc2)CC1 (stereo not drawn)	-22.6%
Cc1ccc2c(C)c(C(=O)N3CCN(C4CCS(=O)(=O)C4)CC3)oc2c1C (stereo not drawn)	-4.49%
COc1ccccc1/C=C/CN1CCC(Oc2cc(C(=O)NC3CC3)ccc2OC)CC1	-76.5%
COc1ccc(OCc2cccc(C(=O)NN)c2)cc1	2.35%
Cc1ccc(C)c(S(=O)(=O)N/N=C/c2cccnc2)c1	7.65%
Cn1c(=O)cc(OCC(=O)NCCCN2CCN(c3ccccc3F)CC2)c2ccccc21	-45.4%
COC(=O)c1cccc(NS(C)(=O)=O)c1	12.9%
COc1cccc2c(N/N=C/c3ccco3)cc(C)nc12	-5.81%
Cc1ccc2nc(SC(C(=O)Nc3ccc(F)cc3)c3ccccc3)[nH]c2c1 (stereo not drawn)	-1.38%
O=C(NCc1ccc2c(c1)OCO2)c1ccc(CS(=O)Cc2cccc(Cl)c2)o1 (stereo not drawn)	-23.6%
S=C1NC(c2ccccc2)=NCN1c1ccc(Br)cc1	-12.9%
COCCn1c(=S)[nH]c2cc(C(=O)N(CCO)Cc3ccccc3)ccc2c1=O	4.32%
O=C(NCc1ccncc1)C1CCC(=O)N(CCc2ccc(Cl)cc2)C1 (stereo not drawn)	-65.5%
COc1ccc(NC(=O)c2ccccc2NC(=O)CSc2ccc(Cl)cc2)cc1	3.21%
COc1cc(O)c(C(CC(=O)N2CCCC(C)C2)c2cc(OC)c(OC)c(OC)c2)c(OC)c1 (stereo not drawn)	2.69%

Compound	hERG current change (%, negative = inhibition) at 10uM
Cc1cccc(CNc2ccc(C(CC(N)=O)NC(=O)c3cccc(Br)c3)cc2[N+](=O)[O-])c1 (stereo not drawn)	-19.8%
COC(=O)c1ccc(NC(=S)Nc2cccc(C)n2)cc1	-0.48%
[S-]C(=Nc1ccc(Cl)cc1)N[n+]1ccccc1	1.12%
CC(=O)Nc1cc(-c2nn(CC(=O)N3CCCCC3)c(=O)c3ccccc23)ccc1N1CCOCC1	2.8%
CC(c1ccccc1)C1C(C#N)=C(N)OC2=C1C(=O)CC(C)(C)C2 (stereo not drawn)	-56.9%
Br.CCCCCCC1CC(CSC(=N)N)OC1=O (stereo not drawn)	-52.1%
CCOc1nc2cnccc2n(CC(=O)Nc2ccccc2F)c1=O	26.4%
O=C(COc1c(Br)cc(Br)cc1Br)N/N=C/c1ccco1	14.2%
Nc1c(C(=O)NC2CCCC2)c2nc3ccccc3nc2n1CC1CCCO1 (stereo not drawn)	-4.67%
CCN1CCN(C(=O)C(NS(=O)(=O)c2ccc3nc(C)sc3c2)C(C)C)CC1 (stereo not drawn)	0.194%
Cc1cc(OCC(=O)NCc2ccncc2)c2c3c(c(=O)oc2c1)CCCC3	-62.2%
Cc1ccc(NC(=O)CNc2ccccc2CN(C)C2CCCCC2)cc1	-59.1%
CCN(CC(=O)Nc1c(C(=O)OC)[nH]c2ccccc12)c1ccc2c(c1)OCO2	-17.4%
NS(=O)(=O)c1ccc(CCNc2nc(CN3CCCCC3)nc3sc4c(c23)CCC4)cc1	-72.9%
CCCCn1cnc2cc(NCc3ccncc3)ccc21	-1.31%
CN(C(=S)Nc1ccc(F)cc1)C(c1ccccc1)c1ccccc1	11.1%
CN(C)CC(C)(C)CNC(=O)c1cc(=O)c2ccccc2o1.Cl	19.6%
COc1cccc2cc(C(C)N(CCCN3CCOCC3)C(=O)Nc3ccccc3)oc12 (stereo not drawn)	-16.9%
COc1ccccc1N1CCN(Cc2ccc(Br)cc2)CC1.O=C(O)C(=O)O	-70.3%
COC(=O)CSc1nnc(-c2ccccn2)n1Cc1ccco1	-13.8%
COc1ccc(OCC(=O)Nc2ccc3c(c2)nc(CCN2CCCC2)n3C)cc1	-55%
COc1ccc(S(=O)(=O)N2CCCCC2)cc1NC(=O)CCNC(=O)c1ccccc1Cl	-11%

Compound	hERG current change (%, negative = inhibition) at 10uM
Cc1ccc(-c2nn(-c3cccc(F)c3)cc2CN(Cc2nccn2C)C(C)C)o1	-21.4%
CCOC(=O)N1CCN(Cc2nc3cc([N+](=O)[O-])ccc3n2CC)CC1	-51.9%
O=C(NCc1ccccn1)C1(C(F)(F)F)C/C(=C\CCO)CCCO1 (stereo not drawn)	6.37%
CC(C)CC(NC(N)=O)C(=O)NCCc1ccc(Cl)cc1Cl (stereo not drawn)	3.07%
CCOC(=O)c1c(CN(CC)CC)oc2ccc(OC)cc12	-61.9%
CCN(CC)CCn1c(SCC(=O)NCc2ccco2)nc2c(sc3ccccc32)c1=O	-68.2%
O=C(Nc1nc(-c2ccc3c(c2)OCO3)cs1)C1COc2ccccc2O1 (stereo not drawn)	13.1%
COc1ccc([C@H]2CC(=O)C=C(c3ccc(OC(F)(F)F)cc3)C2)cc1	5.59%
CCC(C)NC(=O)C(=O)NCc1ccccn1 (stereo not drawn)	14.6%
CC(=O)N1c2ccc(N=Cc3cc(Br)cc(Br)c3O)cc2CC1C (stereo not drawn)	2.6%
O=C(NCc1ccccc1)c1cc(-c2ccncc2)nc2ccccc12	-34%
COc1cc(CNCCc2ccc(S(N)(=O)=O)cc2)ccc1OCc1ccc(Cl)cc1.Cl	-31.8%
C=CCOC(=O)C1=C[C@@H](c2cn(C(C)=O)c3ccccc23)C[C@@H](OCc2ccc(CO)cc2)O1	-93.5%
C[C@@H]1CC=C[C@H]2[C@H]1C(=O)N(Cc1ccccc1)[C@H]2c1ccc(/C=C/c2ccccc2)cc1F	4.34%
Cc1cc(N2CCCC2)ccc1C=C(C#N)C#N	-13.2%
Cc1ccc(C2(CCNCc3ccco3)CCOC(C(C)C)C2)cc1 (stereo not drawn)	-35.6%
C1=C(c2c[nH]c3ccccc23)CCNC1	7.59%
CS(=O)(=O)Nc1ccc(C2=NN(C(=O)c3ccco3)C(c3ccccc3)C2)cc1 (stereo not drawn)	-77.6%
Cc1cc(C)c(NC(=O)COC(=O)CCn2c(C)csc2=O)c(C)c1	-10.6%
Cc1cccc(Cn2c(=O)c3c(nc4n3CCCN4Cc3ccccc3)n(C)c2=O)c1	-38.8%
CC(C)c1ccc(NC(=O)C(c2ccccc2)N2CCOCC2)cc1 (stereo not drawn)	-12.2%
